From the supplement of paper PMC7801607

Legend:
CHO = test: % viability of CHO cells (MTT); higher = less toxic; settings: 48 h
Method in brief: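 CHO cells were seeded at 10^6 cells/well in 200 µL and left overnight to attach. The medium was then replaced with fresh medium containing compound at 2 or 20 µM for 48 h. Survival was read colorimetrically with the tetrazolium (MTT) assay. Percent viability was expressed relative to untreated cells.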

HepG2-A16-CD81 = test: % inhibition of HepG2 viability (CellTiter-Glo); higher = more toxic; settings: 5 µM;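 note: HepG2-A16-CD81 hepatoma cells plated as in the liver-stage assay but without sporozoites, with DMSO wells as negative and 25 µM puromycin as positive control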
[1] = system: Plasmodium falciparum NF54 stage IV/V gametocytes; test: % inhibition of gametocyte viability (PrestoBlue); higher = more inhibition; settings: 48 h
Method in brief: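 Stage IV/V NF54 gametocytes (2% gametocytaemia, 5% haematocrit, 100 µL/well) were exposed to compound at 1 or 5 µM. Incubation was 48 h at 37 °C, stationary and hypoxic, followed by 10 µL PrestoBlue for 2 h. Fluorescence at 612 nm was read on 70 µL of transferred supernatant. Percent inhibition of gametocyte viability was normalised to DMSO and kill controls from a single run.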

[2] = system: Plasmodium falciparum NF54 asexual blood stage; test: % inhibition of asexual blood stage proliferation (pLDH); higher = more inhibition; settings: 72 h
Method in brief: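 Plasmodium falciparum NF54 ring-stage cultures (1% haematocrit, 2% parasitaemia) were exposed to compound at 2 or 20 µM in 96-well plates. Incubation was 72 h at 37 °C under 4% CO2, 3% O2 and 93% N2. Survival was read colorimetrically at 620 nm with the parasite lactate dehydrogenase assay. Percent inhibition of asexual proliferation was normalised to DMSO and kill controls, and the screen was run on two separate occasions.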

[3] = system: Plasmodium falciparum NF54 stage IV/V gametocytes; test: % inhibition of gametocyte viability (ATP bioluminescence); higher = more inhibition; settings: 24 h
Method in brief: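 In 96-well plates, compound at 1 or 5 µM was added to 30,000 density-gradient-enriched stage IV/V NF54 gametocytes per well and incubated for 24 h at 37 °C. ATP readout used the Promega BacTiter Glo bioluminescence system. Percent inhibition of gametocyte viability comes from a single run, normalised to control wells.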

[4] = system: Plasmodium falciparum NF54 stage IV/V gametocytes; test: % inhibition of gametocyte viability (luciferase reporter); higher = more inhibition; settings: 48 h
Method in brief: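 Percent inhibition was normalised to controls from a single run. Stage IV/V gametocytes of the NF54-Pfs16-GFP-Luc line, at 2% gametocytaemia and 2% haematocrit, were exposed to compound at 1 or 5 µM for 48 h at 37 °C under stationary, hypoxic conditions. Luminescence was then read from 30 µL lysate mixed with 30 µL Promega luciferin substrate on a GloMax-Multi+ reader with 10 s integration.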

| Compound | % viability of CHO cells (CHO; 2 µM) [%] | % viability of CHO cells (CHO; 20 µM) [%] | % inhibition of HepG2 viability (HepG2-A16-CD81) [%] | % inhibition of gametocyte viability ([1]; 1 µM) [%] | % inhibition of gametocyte viability ([1]; 5 µM) [%] | % inhibition of asexual blood stage proliferation ([2]; 2 µM) [%] | % inhibition of asexual blood stage proliferation ([2]; 20 µM) [%] | % inhibition of gametocyte viability ([3]; 1 µM) [%] | % inhibition of gametocyte viability ([3]; 5 µM) [%] | % inhibition of gametocyte viability ([4]; 1 µM) [%] | % inhibition of gametocyte viability ([4]; 5 µM) [%] |
| --- | --- | --- | --- | --- | --- | --- | --- | --- | --- | --- | --- |
| O=S(=O)(NCB(O)O)c1ccc(-c2nnn[nH]2)cc1C(F)(F)F | 86.3 | 66.1 | 3.27 | 18 | 9.79 | 29.1 | 28.6 | < 0 | < 0 | 1.13 | 3.64 |
| COc1cc(Cc2cnc(N)nc2N)c2c(c1OC)OC(C1CC1)C=C2 (stereo not given) | 103 | 67.7 | -4.44 | 36.3 | 6.68 | 13 | 34 | 1.06 | < 0 | 35.9 | 1.69 |
| O=C(Nc1nnc(-c2ccc(Cl)cc2)o1)c1nc2ccccc2s1 | 111 | 92.6 | 0.777 | 6.81 | 13.9 | 73.6 | 91.4 | 1.06 | < 0 | 1.1 | < 0 |
| Clc1ccc(Cn2c(CN3CCCC3)nc3ccccc32)cc1 | 97.8 | 91.5 | 2.06 | 23.6 | 61 | 11.9 | 69 | 10.2 | 57.1 | 1.55 | < 0 |
| C[C@@H]1O[C@@H]1P(=O)(O)O | 107 | 72.6 | -3.69 | < 0 | 36.1 | -0.28 | 11.5 | < 0 | < 0 | < 0 | 4.89 |
